Experiment [1] can be described thus: qHTS assay to identify small molecule antagonists of the estrogen related receptor (ERR) signaling pathway from Tox21 library - cell viability counter screen (AID 1224834). Further: nearly all actives have a fitted effect of over 30% in size. The method, boiled down: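 CellTiter-Fluor fluorescence, read after 30 min at 37 C, measures viability of ERR cells. Cells plated at 2,000/well and incubated 6 h before pin-tool compound addition, then exposed 17.5 hours at 37 C.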
For orientation: In qHTS, concentration-response curves come from the screen itself.

The nature of experiment [2]: qHTS assay to identify small molecule agonists of the constitutive androstane receptor (CAR) signaling pathway - cell viability counter screen (AID 1224836). Further: series mostly up to about 92 µM; nearly all actives have a fitted effect of over 45% in size. The method, boiled down: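 Counter screen multiplexed with the CAR reporter readout: HepG2 cells co-transfected with hCAR and the CYP2B6-2.2kb construct receive a 15-concentration compound series and 0.75 uM PK11195 (final), then CellTiter-Fluor fluorescence is read after 23 h.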

A short description of experiment [3]: qHTS assay to identify small molecule antagonists of the constitutive androstane receptor (CAR) signaling pathway - cell viability counter screen (AID 1224837). Further: series mostly up to about 92 µM; nearly all actives have a fitted effect of over 45% in size. The method, boiled down:
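Cytotoxicity counter-screen: CellTiter-Fluor fluorescence after 23 h compound exposure (15-point qHTS) in double-stable HepG2-CYP2B6-hCAR cells, with 50 nM CITCO added.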

For experiment [4], the target named is Nuclear receptor subfamily 1 group I member 3 (Homo sapiens) (UniProt Q14994). Description: qHTS assay to identify small molecule antagonists of the constitutive androstane receptor (CAR) signaling pathway (AID 1224838).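 Further: HepG2 cells stably expressing hCAR with CYP2B6 luciferase reporter stimulated by CITCO; nearly all actives have a fitted effect of over 40% in size.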 In outline:
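Antagonism measured as luciferase signal (ONE-Glo, 30 min, room temperature) in CAR-stimulated cells: HepG2-CYP2B6-hCAR double-stable line exposed 24 hr at 37 C to compound in a 15-point series plus 50 nM CITCO.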

Experiment [5] shares this target. Description: qHTS assay to identify small molecule agonists of the constitutive androstane receptor (CAR) signaling pathway (AID 1224839). Further: nearly all actives have a fitted effect of over 15% in size. Further: potency means the concentration at half of the fitted maximal effect. In outline: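 A 15-concentration quantitative screen uses HepG2 cells co-transfected stably with human CAR and CYP2B6-2.2kb reporter. Treatment lasts 24 h with 0.75 uM PK11195 final present; ONE-Glo luminescence is the signal.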

A short description of experiment [6]: qHTS assay to identify small molecule antagonists of the estrogen related receptor signaling pathway with the pleiotropic PPARgamma coactivator (PGC) from Tox21 10K library - cell viability counter screen (AID 1224840; active means well fitted cell-killing curve with a large enough effect in the repeat runs, not every such curve was filed as active; further: nearly all actives have a fitted effect of over 40% in size). The method, boiled down: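 Counter-screen for cytotoxicity: after 17.5 h compound exposure at 37 C, CellTiter-Fluor reagent added to PGC/ERR cells for 30 min and fluorescence read. Cells were seeded at 2,000 per well 6 h before dosing.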

In experiment [7] the target is Thyrotropin receptor (Homo sapiens) (UniProt P16473). Description: qHTS assay to identify small molecule agonists of the thyroid stimulating hormone receptor (TSHR) signaling pathway (AID 1224843; calls by dose curve; further: nearly all actives have a fitted effect of over 45% in size; further: potency means the concentration at half of the fitted maximal effect). In outline:
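Agonist activity read as cAMP rise via d2/cryptate HTRF competition, 1 h room-temperature detection, in HEK293 cells expressing TSHR. Fifteen-point titrations, each run in triplicate, with a 30 min room-temperature incubation beforehand.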

Experiment [8] is described as follows: qHTS assay to identify small molecule antagonists of the estrogen related receptor signaling pathway with the pleiotropic PPARgamma coactivator (PGC) from Tox21 10K library (AID 1224841; call rule not given here; further: actives are mostly falling curves and most rising ones were filed inactive; nearly all actives have a fitted effect of over 50% in size; further: potency means the concentration at half of the fitted maximal effect). In outline: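 Luminescence (One-Glo, 30 min at room temperature) after 18 h compound treatment at 37 C of PGC/ERR reporter cells plated at 2,000 cells/well and settled 6 h beforehand.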

The nature of experiment [9]: qHTS assay to identify small molecule agonists of the estrogen related receptor signaling pathway with the pleiotropic PPARgamma coactivator (PGC) from Tox21 10K library (AID 1224842). Further: nearly all actives have a fitted effect of over 15% in size. In outline: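 Luminescence from One-Glo (30 min, room temperature) measured after PGC/ERR cells had 18 h at 37 C with pinned compound (23 nL in DMSO). Cells had been seeded at 2,000 per well and pre-incubated 6 h.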

Experiment [10] deals with Luciferin 4-monooxygenase (Photinus pyralis) (UniProt P08659). Description: qHTS assay to identify small molecule inhibitors of firefly luciferase (AID 1224835). Further: series mostly up to about 120 µM; nearly all actives have a fitted effect of over 25% in size. The method, boiled down:
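Inhibition of purified Photinus luciferase is measured by luminescence. Substrate levels (D-luciferin, ATP) sit at their KM values. Each compound is tested in a concentration series.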

Our source for the Potency values is PubChem BioAssay (Tox21).

Values joined by “and” are separate entries in the source; they are usually repeats but may differ in a detail not shown here. Equal values may be shown once. Records with an inconclusive call do not appear. Active and inactive are the calls of the source. Unless noted, the call rests on the fitted dose curve; in most records, active means well fitted curve in the direction sought with a large enough effect in the repeat runs; inconclusive means weak or mixed curves; inactive means no such curve, though single readings can be large; an effect the other way counts as inactive or inconclusive.

Sequence of Thyrotropin receptor (Homo sapiens) (P16473 whole entry, looked up): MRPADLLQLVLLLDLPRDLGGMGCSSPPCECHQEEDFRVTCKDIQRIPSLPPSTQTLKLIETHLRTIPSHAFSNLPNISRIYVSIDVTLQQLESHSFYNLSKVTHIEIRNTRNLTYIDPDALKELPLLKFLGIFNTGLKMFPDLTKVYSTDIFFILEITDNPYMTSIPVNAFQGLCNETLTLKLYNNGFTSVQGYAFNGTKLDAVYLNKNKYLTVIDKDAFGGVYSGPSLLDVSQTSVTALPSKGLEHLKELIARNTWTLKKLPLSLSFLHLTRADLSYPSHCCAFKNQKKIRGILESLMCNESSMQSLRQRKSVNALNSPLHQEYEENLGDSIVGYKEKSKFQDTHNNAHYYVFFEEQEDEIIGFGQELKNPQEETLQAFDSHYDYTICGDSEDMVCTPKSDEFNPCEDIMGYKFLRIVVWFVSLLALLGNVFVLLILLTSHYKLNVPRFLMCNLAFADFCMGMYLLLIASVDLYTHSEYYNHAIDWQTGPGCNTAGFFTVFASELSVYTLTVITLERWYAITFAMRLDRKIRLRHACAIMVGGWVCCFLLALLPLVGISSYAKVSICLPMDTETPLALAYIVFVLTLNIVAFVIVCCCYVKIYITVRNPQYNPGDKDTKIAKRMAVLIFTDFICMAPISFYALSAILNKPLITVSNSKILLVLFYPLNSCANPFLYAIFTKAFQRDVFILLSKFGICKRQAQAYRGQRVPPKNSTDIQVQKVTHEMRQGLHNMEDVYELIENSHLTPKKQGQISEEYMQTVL
Sequence of Nuclear receptor subfamily 1 group I member 3 (Homo sapiens) (Q14994 whole entry, looked up): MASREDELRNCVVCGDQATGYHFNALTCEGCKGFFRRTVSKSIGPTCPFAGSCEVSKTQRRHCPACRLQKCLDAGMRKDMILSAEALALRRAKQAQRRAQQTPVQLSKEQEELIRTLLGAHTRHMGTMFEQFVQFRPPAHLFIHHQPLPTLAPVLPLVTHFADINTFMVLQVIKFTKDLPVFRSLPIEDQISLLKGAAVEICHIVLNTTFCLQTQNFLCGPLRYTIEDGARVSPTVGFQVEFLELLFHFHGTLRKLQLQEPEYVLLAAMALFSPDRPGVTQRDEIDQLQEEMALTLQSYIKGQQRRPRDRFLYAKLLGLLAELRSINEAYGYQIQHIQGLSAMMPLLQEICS
Sequence of Luciferin 4-monooxygenase (Photinus pyralis) (P08659 whole entry, looked up): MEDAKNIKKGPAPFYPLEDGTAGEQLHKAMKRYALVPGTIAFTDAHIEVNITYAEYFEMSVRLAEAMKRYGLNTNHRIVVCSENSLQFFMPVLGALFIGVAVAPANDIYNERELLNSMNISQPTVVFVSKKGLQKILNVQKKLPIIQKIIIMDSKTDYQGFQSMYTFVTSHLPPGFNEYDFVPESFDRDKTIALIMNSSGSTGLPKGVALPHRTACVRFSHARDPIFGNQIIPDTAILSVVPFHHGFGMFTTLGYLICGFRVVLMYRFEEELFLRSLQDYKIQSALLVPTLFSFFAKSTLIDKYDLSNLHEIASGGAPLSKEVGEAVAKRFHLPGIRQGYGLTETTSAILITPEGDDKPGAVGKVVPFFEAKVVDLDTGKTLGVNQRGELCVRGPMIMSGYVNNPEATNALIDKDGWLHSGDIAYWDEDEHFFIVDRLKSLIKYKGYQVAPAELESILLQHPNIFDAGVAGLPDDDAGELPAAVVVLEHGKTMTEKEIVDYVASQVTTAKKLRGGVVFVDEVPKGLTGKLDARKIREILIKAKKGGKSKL

Consider `SCc1ccccc1`, for which the Potency entry in experiment [1], in experiment [2], in experiment [3], in experiment [4], in [5] and in experiment [6] was “inactive” each time. In addition, the Potency result in experiment [7] was “inactive”.

Regarding `C[C@H]1[C@@H]2Cc3ccc(O)cc3[C@@]1(C)CCN2C`, the Potency result in experiment [1], in [2], in experiment [3], in [6], in [8] and in experiment [9] was “inactive” in each case. The Potency result in experiment [7] was “inactive”.

As for `CCOC(C(=O)OCCN(C)C)(c1ccccc1)c1ccccc1`, the Potency result in experiment [1], in experiment [2], in experiment [3], in experiment [4], in [6] and in [8] was “inactive” each time. Also, the Potency result in [9] is “inactive”.

As for `CCCN(CCOc1c(Cl)cc(Cl)cc1Cl)C(=O)n1ccnc1`, the Potency result in experiment [10], in [2], in experiment [4] and in experiment [9] was “inactive” each time. Moreover, the Potency in [5] was 54.5 µM (active); in [8] it was 55.6 µM (active) and 27.3 µM (active).

For `CON(C)C(=O)Nc1ccc(Cl)cc1`, the Potency entry in experiment [1], in experiment [2], in experiment [3], in [6] and in [7] was “inactive” each time.

Consider `CN(C1CCCCC1)C1CCCCC1`, for which the Potency entry in experiment [1], in experiment [2], in experiment [3], in experiment [4], in experiment [5] and in experiment [6] was “inactive” each time. In experiment [7], the Potency result is “inactive”.

On to `CC(C)c1ccc(OP(=O)(Oc2ccc(C(C)C)cc2)Oc2ccc(C(C)C)cc2)cc1`, for which the Potency entry in experiment [10], in experiment [2], in [3], in [4] and in [6] was “inactive” in each case. The Potency in experiment [5] was 30.9 µM (active) and 27.3 µM (active) and 48.5 µM (active); in experiment [7] it was 13.8 µM (active) and 15.4 µM (active) and 13.7 µM (active).

In the case of `O=C(O)c1cc(Cl)ccc1Cl`, the Potency result in experiment [1], in [2], in experiment [3] and in experiment [6] was “inactive” each time.

As to `CCC1CCC(=O)O1` (stereo not given), the Potency entry in [1], in [2], in experiment [3], in experiment [6] and in experiment [7] was “inactive” each time.

Take `COc1cc(CC(C)N)c(OC)cc1Br` (stereo not given): the Potency result in experiment [10], in experiment [2], in experiment [9] and in [7] was “inactive” throughout.

Turning to `CN[C@@H](C)[C@H](O)c1ccccc1`, the Potency entry in experiment [1], in [2], in experiment [3], in experiment [4], in experiment [5] and in experiment [6] was “inactive” throughout. Also, in experiment [7], the Potency result was “inactive”.

As to `COc1cc(C[C@@H](C)N)c(OC)cc1Br`, the Potency result in experiment [1], in experiment [2], in experiment [3], in [6] and in [9] was “inactive” throughout. In addition, the Potency in experiment [8] is 31.5 µM (active).

Take `NP(N)(=O)NC(=O)c1ccc(F)cc1`: the Potency result in experiment [1], in experiment [2], in experiment [3], in experiment [6], in experiment [8] and in experiment [9] was “inactive” throughout. In experiment [7], the Potency entry is “inactive”.

Consider `N#CC(C#N)=C(C#N)C#N`, for which the Potency entry in experiment [1], in experiment [2], in experiment [3], in [4], in [6] and in experiment [9] was “inactive” throughout. In addition, the Potency result in [7] was “inactive”. For the same molecule, the Potency in experiment [8] is 1.8 µM (active).

For the molecule `O=C(O)COc1cc(Cl)c(Cl)cc1Cl`, the Potency result in experiment [1], in [2], in experiment [3], in [6], in experiment [8] and in experiment [9] was “inactive” each time. Besides, the Potency entry in experiment [7] is “inactive”.

Consider `CCC(C)Cl` (stereo not given), for which the Potency entry in [1], in experiment [2], in experiment [3], in [4], in experiment [5] and in [6] was “inactive” each time. The Potency entry in experiment [7] is “inactive”.

`CC(C)c1ccc(NC(=O)N(C)C)cc1`: the Potency result in experiment [2], in experiment [3], in experiment [4], in [6], in experiment [8] and in [7] was “inactive” in each case. Also, in experiment [5], the Potency is 48.5 µM (active).

As for `CCCN(CCC)C(=O)Cc1c(-c2ccc(Cl)cc2)nc2ccc(Cl)cn12`, the Potency result in experiment [2], in experiment [3], in [4], in [6] and in [7] was “inactive” each time.

As to `Nc1ccccc1C(=O)OCC(O)CO` (stereo not given), the Potency result in experiment [1], in experiment [2], in experiment [3], in experiment [4], in experiment [5] and in experiment [6] was “inactive” throughout. Further, the Potency result in experiment [7] was “inactive”.
